# Data as given in PubChem BioAssay (NCI).
# About 83,000 compounds went through this panel and 20% of them were active in at least one assay; those are over-represented in the sample as a whole.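 Results are percent growth after 48 hours of single-concentration exposure. 100 means growth as in untreated cells, lower positive values show inhibition; negative values down to -100 show cell death.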 Values without a mark were called inactive. Activity calls are given as the source filed them. How the source made its calls: active means growth percent below 10; inactive means the rest.
# Tests used:
# Assay in all cases: NCI-60 one-dose screen, 48 h (100 = growth as untreated, 0 = no growth, -100 = all killed)
# Details in all cases: 10 µM unless noted
# HCT-15 colon = tested on: HCT-15 colon
# HT29 colon = tested on: HT29 colon
# SNB-75 CNS = tested on: SNB-75 CNS
# SNB-19 CNS = tested on: SNB-19 CNS
# U251 CNS = tested on: U251 CNS
# PC-3 prostate = tested on: PC-3 prostate
# SK-MEL-5 melanoma = tested on: SK-MEL-5 melanoma
# UACC-62 melanoma = tested on: UACC-62 melanoma
# LOX IMVI melanoma = tested on: LOX IMVI melanoma
# SK-MEL-28 melanoma = tested on: SK-MEL-28 melanoma
Compound,growth (HCT-15 colon),growth (HT29 colon),growth (SNB-75 CNS),growth (SNB-19 CNS),growth (U251 CNS),growth (PC-3 prostate),growth (SK-MEL-5 melanoma),growth (UACC-62 melanoma),growth (LOX IMVI melanoma),growth (SK-MEL-28 melanoma)
CC1=C(CCCOC(=O)NCCCl)C2=C(C)C3(CC3)[C@@](C)(O)C(=O)C2=C1,24.9%,31.1%,58.3%,57.3%,54.2%,38%,7.89% (active),49.9%,61.1%,69.3%
Cc1cnc(SCc2ccc(Cl)cc2Cl)nc1Nc1ccc(Cl)c(Cl)c1,99.8%,85.1%,85.4%,96.7%,93.9%,71.6%,93.4%,53.4%,81.2%,111%
CCOC(=O)C1CCN(S(=O)(=O)/N=C2/NC(=O)NC2=C(Cl)Cl)CC1,-72.6% (active),-61.6% (active),55.5%,16.8%,-86.7% (active),17.7%,14.1%,-30.6% (active),-65% (active),-8.67% (active)
O=C(CCCC(=O)Nc1ccc(-n2nnc3cc(Cl)c(Cl)cc32)cc1)Nc1ccc(-n2nnc3cc(Cl)c(Cl)cc32)cc1,74.1%,43.8%,30.4%,29.8%,28.7%,19.4%,42.2%,30.8%,50.9%,57.9%
CNC(=O)c1cc(Oc2ccc3c(c2)sc2nc(-c4ccc(NC(C)=O)cc4)cn23)ccn1,53%,34.7%,-0.726% (active),55.2%,40.7%,36.6%,31.7%,46.7%,60.9%,70%
O=C1CCC23OC(c4ccccc4N12)C(O)C(O)C3O (stereo not given),109%,91.6%,113%,101%,105%,95.6%,111%,98.5%,100%,118%
COc1cc(NCC(=O)Nc2cc(Nc3cccc(C(F)(F)F)c3)ncn2)c(Cl)c(OC)c1Cl,94%,81.7%,83.4%,99.9%,92.5%,82.2%,95.2%,75.5%,93.2%,105%
O=C(CCl)N1CCCc2ccccc21,99.8%,103%,72.6%,100%,105%,96.8%,95.7%,94.3%,99.6%,103%
O=S(=O)(Nc1nccs1)c1ccc(Nc2nc(-c3ccncc3)cs2)cc1,103%,120%,84.7%,101%,95.2%,96.8%,107%,94.7%,95.8%,109%
CC1CCN(CCCCCOc2ccc3oc4ccccc4c(=O)c3c2)CC1,35.7%,10.8%,84.7%,87.5%,67.5%,80.8%,-12.2% (active),14.3%,53.3%,87.7%
Cc1nnc(/N=C2\NC(=O)/C(=C/c3ccsc3)S2)s1,88%,90.6%,74.3%,100%,94.6%,89.6%,98.4%,102%,87.7%,101%
O=C(CCCCCCCCC(=O)Nc1cccc(C2=NCCN2)c1)Nc1cccc(C2=NCCN2)c1,102%,82.3%,110%,102%,91.7%,84.9%,98.2%,105%,98.7%,92.8%
